According to PubChem BioAssay (NCI):
Compounds without any hit were thinned out: in the full panel of roughly 83,000, 20% have a hit.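 Each cell line was grown in a 96-well plate and treated with one concentration of compound for 48 hours. Values below 10 were considered active.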 The source made the active and inactive calls.

Tests used:
Experiment in all cases: NCI-60 one-dose screen, 48 h (100 = growth as untreated, 0 = no growth, -100 = all killed)
Settings in all cases: 10 µM
[1] = test system: NCI-H23 lung
[2] = test system: NCI-H226 lung
[3] = test system: NCI-H322M lung
[4] = test system: HOP-62 NSCLC
[5] = test system: NCI-H460 lung
[6] = test system: NCI-H522 lung
[7] = test system: A549/ATCC NSCLC
[8] = test system: 786-0 renal
[9] = test system: COLO 205 colon
[10] = test system: HOP-92 NSCLC

Measured: growth

C=C[Si](OC(C)=O)(OC(C)=O)OC(C)=O
inactive: [1] 106% | [2] 111% | [3] 87.6% | [4] 89.5% | [5] 103% | [6] 88.7% | [7] 104% | [8] 98.5% | [9] 107%

COC(=O)c1ccccc1N(C)C
inactive: [1] 97.7% | [2] 99.3% | [3] 104% | [4] 89.7% | [5] 110% | [6] 99.1% | [7] 92.7% | [8] 102% | [9] 101%

Cc1c(O)cnc2nn(-c3ccccc3)c(=N)n12
inactive: [1] 102% | [2] 100% | [3] 114% | [4] 98.3% | [5] 103% | [7] 96.1% | [8] 102% | [9] 123%

CC(C)(C)c1cc(O)c(C(C)(C)C)cc1O
inactive: [1] 96.3% | [2] 67.8% | [3] 100% | [4] 105% | [5] 96.3% | [6] 63.3% | [7] 87.4% | [8] 95.8% | [9] 108%

CC1(O)CCCCC1O (centres undefined)
inactive: [1] 103% | [2] 104% | [3] 104% | [4] 95.9% | [5] 109% | [6] 91.8% | [8] 102% | [9] 108%

O=C1OC[C@H]2[C@H](c3ccc(O)c(O)c3)c3cc(O)c(O)cc3C[C@H]12
inactive: [1] 13.4% | [2] 116% | [3] 130% | [4] 130% | [5] 122% | [6] 19.4% | [8] 110% | [9] 108%

O=C1C=CC2=C3c4cc(O)c(O)cc4CC3(O)COC2=C1O (centres undefined)
inactive: [1] 117% | [2] 95.1% | [3] 107% | [4] 100% | [5] 89.8% | [6] 84.5% | [8] 92.1% | [9] 98.6%

c1ccc(CN2COc3c(ccc4c3OCN(Cc3ccccc3)C4)C2)cc1
active: [2] -9.91% | [5] 9.51% | [7] 6.93% | [8] -26%
inactive: [1] 29.9% | [3] 32.9% | [4] 26.2% | [6] 30.7% | [9] 12.7%

N#Cc1ccc(NC(=O)Nc2cccc(C#N)c2)cc1
inactive: [1] 86.3% | [2] 116% | [3] 116% | [4] 112% | [5] 78.8% | [6] 51.9% | [7] 69.1% | [8] 97.5% | [9] 160%

COc1cc(C(N)=O)cc(OC)c1OC
inactive: [1] 101% | [2] 102% | [3] 106% | [4] 99.6% | [5] 111% | [6] 102% | [8] 108% | [9] 101%

CC1(C(=O)O)NC(C(=O)O)Cc2c1[nH]c1ccccc21 (centres undefined)
inactive: [1] 101% | [2] 93.8% | [3] 91.5% | [4] 102% | [5] 105% | [6] 92.6% | [7] 101% | [8] 104% | [9] 104%

CN(C)CCN(Cc1ccccc1)c1ccccc1
inactive: [1] 99.8% | [2] 109% | [3] 110% | [4] 107% | [5] 104% | [6] 104% | [7] 106% | [8] 105% | [9] 118%

CC(CC(=O)c1ccccc1)c1ccccc1 (centres undefined)
inactive: [1] 106% | [2] 98.4% | [3] 90.6% | [4] 119% | [5] 104% | [6] 84.1% | [8] 96.8% | [9] 123%

CC(C)(C)n1nc(C2CC2)c(Br)c1NC(=O)c1ccccc1F
inactive: [1] 117% | [2] 102% | [3] 98.3% | [4] 92.5% | [5] 102% | [7] 93% | [8] 99.6% | [9] 104%

S=c1nn[nH]c2ccccc12
inactive: [1] 99.6% | [2] 93.8% | [3] 95.6% | [4] 98% | [5] 105% | [7] 96.4% | [8] 111% | [9] 93.4%

CC1(C)/C(=C\CO)C2CCC1C2 (centres undefined)
inactive: [1] 103% | [2] 98.1% | [3] 103% | [4] 96.8% | [5] 115% | [6] 88.8% | [8] 101% | [9] 111%

COc1cc2c3c(n(C)c(=O)c2cc1OC)-c1cc2c(cc1C3=O)OCO2
inactive: [1] 71.9% | [2] 66.9% | [3] 89.9% | [4] 45.1% | [5] 29.3% | [7] 81.8% | [8] 77.1% | [9] 72.5%
active: [6] 1.48%

CC1=CC(C)(C)NC(=S)N1c1ccc(S(=O)(=O)O)c2cccc(S(=O)(=O)O)c12
inactive: [1] 101% | [2] 100% | [3] 127% | [4] 99.5% | [5] 110% | [7] 106% | [8] 112% | [9] 102%

C=CC(=O)OCCCCCCCC
inactive: [1] 105% | [2] 98.9% | [3] 117% | [4] 98.4% | [5] 102% | [7] 99.8% | [8] 104% | [9] 107%

CN(C)C(C)(C)CC(C)(C)C
inactive: [1] 103% | [2] 99.7% | [3] 116% | [4] 104% | [5] 108% | [7] 108% | [8] 100% | [9] 106%

O=C(N/N=C\c1cc(Br)cc(Br)c1O)N/N=C/c1cc(Br)cc(Br)c1O
inactive: [1] 67.1% | [2] 50.6% | [3] 42.2% | [4] 52.8% | [5] 69.8% | [6] 22.3% | [8] 46.5% | [9] 62.1%

O=C(/C=C\c1ccc(O)cc1)c1ccccc1
inactive: [1] 102% | [2] 107% | [3] 101% | [4] 110% | [5] 113% | [7] 94.2% | [8] 97.8% | [9] 98%
active: [6] -31.4%

S=c1[nH]ccn1-c1ccccc1Cl
active: [6] -30.9%
inactive: [1] 112% | [2] 113% | [3] 133% | [4] 112% | [5] 117% | [7] 53.8% | [8] 109% | [9] 117%

CN(C)/N=C/c1ccccc1O
inactive: [1] 113% | [2] 98.6% | [3] 89.7% | [4] 109% | [5] 100% | [6] 96.2% | [7] 104% | [8] 92.8% | [9] 112%

CC1=CC(=O)c2ccccc2C1=O
inactive: [1] 101% | [2] 101% | [3] 99.2% | [4] 105% | [5] 115% | [6] 114% | [7] 94.1% | [8] 106% | [9] 108%

Nc1ccc(N=Nc2ccc(O)cc2)c(N)n1
inactive: [1] 91.2% | [2] 75.8% | [3] 97.4% | [4] 99.7% | [5] 84.1% | [6] 47% | [7] 69.2% | [8] 65.3% | [9] 109%

CCC/C=C(\C)C(C)(C#N)C(=O)OCC (centres undefined)
inactive: [1] 116% | [2] 101% | [3] 111% | [4] 99.1% | [5] 108% | [7] 95.7% | [8] 110% | [9] 110%

O=C1Cc2cc(O)ccc2O1
inactive: [1] 111% | [2] 103% | [3] 94.5% | [4] 101% | [5] 111% | [6] 88.4% | [7] 98.7% | [8] 103% | [9] 117%

C[C@@H](c1ccccc1)[C@@H](C(=O)O)c1ccccc1
inactive: [1] 100% | [2] 98.8% | [3] 97.5% | [4] 99.7% | [5] 104% | [6] 99.9% | [7] 101% | [8] 99.5% | [9] 107%

C#Cc1cccc(NC(=O)c2ccc(Cl)cc2Cl)c1
inactive: [1] 102% | [2] 104% | [3] 98.3% | [4] 108% | [5] 105% | [6] 74.4% | [7] 48.7% | [8] 99.9% | [9] 128%

CC(=O)NCc1cc(C)c(C)cc1C
inactive: [1] 102% | [2] 93.4% | [3] 92% | [4] 106% | [5] 104% | [8] 97.8% | [9] 94.2%

COC(=O)/C=C/C(=O)NC(N)=O
inactive: [1] 94.7% | [2] 94.1% | [3] 107% | [4] 98.8% | [5] 105% | [8] 103% | [9] 105%

CN(C)c1ccc(S(=O)(=O)O)cc1
inactive: [1] 103% | [2] 96.6% | [3] 116% | [4] 91.1% | [10] 85.8% | [6] 101% | [7] 105% | [8] 110% | [9] 102%

O=C1C=C(O)C(=O)C=C1O
inactive: [1] 94.8% | [2] 114% | [3] 112% | [4] 97.9% | [5] 107% | [7] 112% | [8] 107% | [9] 94.1%

O=C(O)CSCSCC(=O)O
inactive: [1] 99.8% | [2] 95.2% | [3] 108% | [4] 91.5% | [5] 104% | [8] 103% | [9] 100%
